Assay [1] can be described thus: qHTS assay to identify small molecule agonists of the TGF-beta/Smad signaling pathway (AID 1346859; active means well fitted activation curve with a large enough effect in the signal ratio in the repeat runs, not every such curve was filed as active; the % refers to the signal ratio; further: series mostly up to about 77 µM). The procedure, abridged:
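Read-out: fluorescence at 460 and 530 nm (405 nm excitation) after a 2 hr room-temperature incubation with beta-lactamase FRET substrate. SBE-bla HEK 293T cells had been treated with test compounds for 5 hr at 37 C.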
For orientation: Quantitative high-throughput screening tests each substance at several concentrations.

In assay [2] the target is Thyrotropin-releasing hormone receptor (Homo sapiens) (UniProt P34981). The assay is described as follows: qHTS assay to identify small molecule antagonists of the thyrotropin-releasing hormone receptor (TRHR) signaling pathway (AID 1346877; active means well fitted inhibition curve with a large enough effect in the repeat runs, not every such curve was filed as active; further: series mostly up to about 51 µM). The method, boiled down: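 Antagonist mode: after a 5 min room-temperature compound exposure, cells were stimulated with 1 nM (final) TRH. Dye-loaded TRHR-HEK293 cells were used, and calcium-dependent fluorescence was followed for 3 min, with 15-point titrations run in triplicate.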

The target is the same in assay [3]. The assay is described as follows: qHTS assay to identify small molecule agonists of the thyrotropin-releasing hormone receptor (TRHR) signaling pathway (AID 1346891; calls by dose curve;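 further: HEK293 cells expressing TRHR with calcium dye readout; series mostly up to about 58 µM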). The procedure, abridged:
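HEK293/TRHR cells, 1500 per well, 18 h 37 °C; Ca dye 2 h 37 °C; pin-tool compound addition (agonist mode); kinetic fluorescence 3 min, 1 s reads; 15 concentrations, triplicate.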

Assay [4] can be described thus: Human pregnane X receptor (PXR) small molecule agonists, qHTS cell viability counter screen (AID 1346977). Further: nearly all actives have a fitted effect of over 50% in size. The procedure, abridged: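 Fluorescence read-out (CellTiter-Fluor) of viability in PXR-Luc HepG2 cells, multiplexed with the luciferase agonist read. Compounds in DMSO added after 5hr plating; 24hr total exposure at 37C, 5% CO2.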
Assay [5] in a line: Caspase-3/7 induction in HepG2 cells by small molecules, qHTS assay (AID 1346978). Further: nearly all actives have a fitted effect of over 15% in size. The method, boiled down:
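Wild-type HepG2 cells (2,000/well) were settled 5 h at 37 C, 5% CO2, then exposed to compounds in DMSO for 17 h. Caspase-3/7 activity was read by luminescence 30 min after adding Caspase-Glo 3/7 reagent at room temperature.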

The nature of assay [6]: Caspase-3/7 induction in CHO-K1 cells by small molecules, qHTS cell viability counter screen (AID 1346979). Further: nearly all actives have a fitted effect of over 35% in size. The method, boiled down: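 CHO-K1 wt, 1,500 cells/well; 5hr pre-incubation 37C/5% CO2; compound pin transfer (DMSO); 16hr exposure; CellTiter-Fluor added, 1hr, fluorescence read.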
A short description of assay [7]: Caspase-3/7 induction in CHO-K1 cells by small molecules, qHTS assay (AID 1346980). Further: nearly all actives have a fitted effect of over 15% in size. The procedure, abridged:
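Wild-type cells were seeded at 1,500 per well and settled 5 hr at 37 C, 5% CO2, then exposed to DMSO-dissolved compounds for 17 hr. Caspase-Glo 3/7 reagent was added, and luminescence was read after 30min at room temperature.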

Assay [8] in a line: Caspase-3/7 induction in HepG2 cells by small molecules, qHTS cell viability counter screen (AID 1346981). Further: series mostly up to about 92 µM; nearly all actives have a fitted effect of over 30% in size. The method, boiled down: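 CellTiter-Fluor fluorescence measured viability in the same wells used for Caspase-Glo 3/7. HepG2 (wild type) at 2,000 cells/well were pre-incubated 5 hr, dosed, and given reagent at 16 hr, with 1 hr further at 37C.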
For assay [9], the target named is Cytochrome P450 2D6 (Homo sapiens) (UniProt P10635). The assay is described as follows: Cytochrome P450 Family 2 Subfamily D Member 6 (CYP2D6) small molecule antagonists: luciferase reporter qHTS assay (AID 1671196). Further: series mostly up to about 120 µM; nearly all actives have a fitted effect of over 50% in size. The procedure, abridged:
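CYP2D6 activity was followed as luminescence from its luciferin product after a 1 h NADPH-driven reaction at room temperature. Enzyme-substrate mix and compound were pre-incubated for 10 min, and the signal was read 20 min after adding detection reagent.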
Background: A reporter such as luciferase makes a cellular process visible.

The target of assay [10] is Cytochrome P450 2C19 (Homo sapiens) (UniProt P33261). The assay is described as follows: Cytochrome P450 Family 2 Subfamily C Member 19 (CYP2C19) small molecule antagonists: luciferase reporter qHTS assay (AID 1671197). Further: nearly all actives have a fitted effect of over 65% in size. Further: potency means the concentration at half of the fitted maximal effect. On activity change, negative = inhibition: series mostly up to about 120 µM. The method, boiled down: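 P450-Glo CYP2C19 system: enzyme-substrate mix with compound 10 min at room temperature, then NADPH regeneration solution, 1 h at 37C. Proluciferin-to-luciferin conversion detected by luminescence after 20 min with detection reagent; ketoconazole as positive control.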

In assay [11] the target is Cytochrome P450 2C9 (Homo sapiens) (UniProt P11712). As to the kind of experiment: Cytochrome P450 Family 2 Subfamily C Member 9 (CYP2C9) small molecule antagonists: luciferase reporter qHTS assay (AID 1671198). Further: nearly all actives have a fitted effect of over 50% in size. Further: potency means the concentration at half of the fitted maximal effect. On activity change, negative = inhibition: series mostly up to about 120 µM. The procedure, abridged:
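CYP2C9 activity was measured with a P450-Glo proluciferin substrate. Enzyme–substrate mix was held with compound for 10 min at room temperature, then NADPH regeneration solution was added for 1 h at 37C. Luciferin product was read as luminescence.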

Assay [12] deals with Voltage-gated inwardly rectifying potassium channel KCNH2 (Homo sapiens) (UniProt Q12809). As to the kind of experiment: Human Ether-a-go-go-Related Gene (hERG) channel small molecule antagonists: fluorescence cell-based qHTS assay (AID 1671200).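 Further: hERG-expressing U2OS cells given a thallium stimulus after FluxOR II dye loading; series mostly up to about 77 µM; nearly all actives have a fitted effect of over 50% in size.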 The procedure, abridged:
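Read-out: thallium influx as a surrogate for potassium, tracked as fluorescence (480 nm ex/540 nm em) every second for 2 min after Stimulus Buffer addition in dye-loaded hERG-U2OS cells.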
On the technique in general: The hERG channel carries a current that helps repolarise heart muscle cells.

The target in assay [13] is Cytochrome P450 3A4 (Homo sapiens) (UniProt P08684). The assay is described as follows: Cytochrome P450 Family 3 Subfamily A Member 4 (CYP3A4) small molecule antagonists: luciferase reporter qHTS assay (AID 1671201). Further: nearly all actives have a fitted effect of over 50% in size. Further: potency means the concentration at half of the fitted maximal effect. On activity change, negative = inhibition: series mostly up to about 120 µM. The method, boiled down:
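Luminescent readout (RLU) proportional to CYP3A4 activity, from luciferin generated off a proluciferin substrate. Enzyme–substrate mix plus compound 10 min at room temp, NADPH regeneration 1 h, detection reagent 20 min.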

Assay [14] deals with Cytochrome P450 1A2 (Homo sapiens) (UniProt P05177). The assay is described as follows: Cytochrome P450 Family 1 Subfamily A Member 2 (CYP1A2) small molecule antagonists: luciferase reporter qHTS assay (AID 1671199). Further: nearly all actives have a fitted effect of over 50% in size. Further: potency means the concentration at half of the fitted maximal effect. On activity change, negative = inhibition: series mostly up to about 120 µM. The procedure, abridged: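 Luminescence from luciferin formed by CYP1A2 from a proluciferin substrate, read 20 min after detection reagent. Compound was pre-incubated 10 min with enzyme-substrate, and reaction started with NADPH regeneration solution for 1 h at room temperature; furafylline control.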

The target in assay [15] is Nuclear receptor subfamily 1 group I member 2 (Homo sapiens) (UniProt O75469). The assay is described as follows: Human pregnane X receptor (PXR) small molecule agonists, qHTS assay (AID 1346982). Further: nearly all actives have a fitted effect of over 35% in size. Further: potency means the concentration at half of the fitted maximal effect. The method, boiled down: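 Agonist mode: luminescence from ONE-Glo after 24 h compound exposure at 37C in HepG2 cells carrying hPXR-responsive CYP3A4 luciferase, plated in charcoal-stripped serum medium 5 h beforehand.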

The target in assay [16] is Nuclear receptor subfamily 1 group I member 2 (Rattus norvegicus) (UniProt Q9R1A7). The assay is described as follows: Rat pregnane X receptor (rPXR) activation by small molecules, qHTS assay (AID 1346983). Further: nearly all actives have a fitted effect of over 20% in size. The note with it: rPXR luciferase reporter cells, One-Glo luminescence, 24 h; max activation: active compounds read high. The procedure, abridged:
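Cell-based rPXR luciferase reporter assay, 2,000 cells per well, rested 5hr at 37 C before compound addition in DMSO, then 24 hr at 37 C. One-Glo reagent was added and luminescence read after 30 min at room temperature.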

Assay [17] addresses Nuclear receptor subfamily 1 group I member 2 (Homo sapiens) (UniProt O75469). The assay is described as follows: CYP3A4 induction through human pregnane X receptor (PXR) by small molecules, qHTS assay (AID 1346984). Further: nearly all actives have a fitted effect of over 40% in size. The procedure, abridged: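 Read-out is luminescence after One-Glo addition, following a 3 hr, 37C incubation with Luciferin-IPA CYP3A4 substrate (3uM final). Before that, compounds were on DPX-2 cells (HepG2 co-transfected with PXR element plus CYP3A4-promoter luciferase) for 24 hr at 37C.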

Assay [18] shares this target. As to the kind of experiment: Human pregnane X receptor (PXR) activation by small molecules, qHTS assay (AID 1346985). Further: nearly all actives have a fitted effect of over 40% in size. The method, boiled down: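 DPX-2 cells (HepG2 co-transfected with a PXR response element and a CYP3A4-promoter luciferase construct) were seeded at 2,000 per well, rested 5 hr at 37C, then exposed to DMSO-dissolved compounds for 24 hr. Activation was read as luciferase luminescence.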

Molecules are shown by their SMILES. A number with no mark means an inactive call. Results filed as inconclusive are left out. Activity calls are given as the source filed them. Unless noted, the call rests on the fitted dose curve; in most records, active means well fitted curve in the direction sought with a large enough effect in the repeat runs; inconclusive means weak or mixed curves; inactive means no such curve, though single readings can be large; an effect the other way counts as inactive or inconclusive.

The source of these data is PubChem BioAssay (Tox21).
On the % scale 0 is the no-effect control and ±100 the full control effect.

Chain of Cytochrome P450 3A4 (Homo sapiens) (P08684 whole entry, looked up): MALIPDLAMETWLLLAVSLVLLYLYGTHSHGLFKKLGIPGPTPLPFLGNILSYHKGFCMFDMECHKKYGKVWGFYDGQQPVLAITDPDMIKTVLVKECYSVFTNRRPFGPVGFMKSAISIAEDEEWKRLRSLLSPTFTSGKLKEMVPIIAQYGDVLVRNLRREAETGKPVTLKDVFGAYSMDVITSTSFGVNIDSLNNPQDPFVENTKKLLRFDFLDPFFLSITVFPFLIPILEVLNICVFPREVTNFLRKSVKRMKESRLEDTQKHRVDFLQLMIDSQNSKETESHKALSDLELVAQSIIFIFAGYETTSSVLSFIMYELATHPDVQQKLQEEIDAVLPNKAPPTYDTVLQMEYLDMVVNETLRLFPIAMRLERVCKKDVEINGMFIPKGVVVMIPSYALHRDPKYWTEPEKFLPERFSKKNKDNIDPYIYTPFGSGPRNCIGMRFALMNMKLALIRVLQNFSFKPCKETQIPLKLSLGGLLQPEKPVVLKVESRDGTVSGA
Chain of Cytochrome P450 1A2 (Homo sapiens) (P05177 whole entry, looked up): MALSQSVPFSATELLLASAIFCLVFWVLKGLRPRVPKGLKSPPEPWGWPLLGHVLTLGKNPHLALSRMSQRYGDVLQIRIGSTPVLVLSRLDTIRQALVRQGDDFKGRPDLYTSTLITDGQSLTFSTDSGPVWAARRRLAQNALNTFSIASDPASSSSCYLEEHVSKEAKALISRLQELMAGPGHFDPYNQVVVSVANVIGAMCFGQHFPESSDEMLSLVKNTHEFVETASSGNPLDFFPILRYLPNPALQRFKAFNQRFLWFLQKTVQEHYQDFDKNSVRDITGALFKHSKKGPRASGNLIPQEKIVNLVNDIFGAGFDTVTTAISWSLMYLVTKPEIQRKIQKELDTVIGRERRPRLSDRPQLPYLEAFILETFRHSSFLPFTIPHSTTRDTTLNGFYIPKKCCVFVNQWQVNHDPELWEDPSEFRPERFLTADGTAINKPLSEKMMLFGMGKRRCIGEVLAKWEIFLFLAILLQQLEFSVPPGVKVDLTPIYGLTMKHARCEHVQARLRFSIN
Chain of Voltage-gated inwardly rectifying potassium channel KCNH2 (Homo sapiens) (Q12809 whole entry, looked up): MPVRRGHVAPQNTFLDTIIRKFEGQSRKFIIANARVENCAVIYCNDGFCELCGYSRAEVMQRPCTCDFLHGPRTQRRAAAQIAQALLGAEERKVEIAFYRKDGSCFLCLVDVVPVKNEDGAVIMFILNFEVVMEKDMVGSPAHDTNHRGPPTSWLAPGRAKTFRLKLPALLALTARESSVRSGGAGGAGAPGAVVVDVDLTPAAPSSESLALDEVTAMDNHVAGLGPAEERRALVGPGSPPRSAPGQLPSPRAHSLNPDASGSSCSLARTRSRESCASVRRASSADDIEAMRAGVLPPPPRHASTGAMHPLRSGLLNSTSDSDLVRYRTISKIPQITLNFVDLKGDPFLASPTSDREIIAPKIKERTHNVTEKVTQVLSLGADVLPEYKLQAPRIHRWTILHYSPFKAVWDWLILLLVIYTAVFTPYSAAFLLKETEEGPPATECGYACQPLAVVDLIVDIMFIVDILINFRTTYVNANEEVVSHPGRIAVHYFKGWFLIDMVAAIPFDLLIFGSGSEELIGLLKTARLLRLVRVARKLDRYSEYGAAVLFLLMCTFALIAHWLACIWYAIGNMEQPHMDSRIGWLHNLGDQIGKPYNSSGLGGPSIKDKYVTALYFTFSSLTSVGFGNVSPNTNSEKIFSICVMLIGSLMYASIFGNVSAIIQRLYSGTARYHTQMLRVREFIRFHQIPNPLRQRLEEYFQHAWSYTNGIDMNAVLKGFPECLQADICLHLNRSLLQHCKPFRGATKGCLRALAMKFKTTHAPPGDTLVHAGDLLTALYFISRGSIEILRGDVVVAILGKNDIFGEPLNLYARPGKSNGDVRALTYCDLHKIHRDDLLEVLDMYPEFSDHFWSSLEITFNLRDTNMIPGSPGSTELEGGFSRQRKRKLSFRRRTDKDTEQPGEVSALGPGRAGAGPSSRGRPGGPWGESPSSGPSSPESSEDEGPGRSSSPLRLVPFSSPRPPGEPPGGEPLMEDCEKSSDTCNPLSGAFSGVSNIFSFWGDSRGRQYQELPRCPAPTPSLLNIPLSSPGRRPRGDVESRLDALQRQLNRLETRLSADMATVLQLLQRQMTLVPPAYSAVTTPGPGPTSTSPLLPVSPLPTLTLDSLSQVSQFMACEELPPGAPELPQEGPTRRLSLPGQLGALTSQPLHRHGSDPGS
Chain of Cytochrome P450 2C9 (Homo sapiens) (P11712 whole entry, looked up): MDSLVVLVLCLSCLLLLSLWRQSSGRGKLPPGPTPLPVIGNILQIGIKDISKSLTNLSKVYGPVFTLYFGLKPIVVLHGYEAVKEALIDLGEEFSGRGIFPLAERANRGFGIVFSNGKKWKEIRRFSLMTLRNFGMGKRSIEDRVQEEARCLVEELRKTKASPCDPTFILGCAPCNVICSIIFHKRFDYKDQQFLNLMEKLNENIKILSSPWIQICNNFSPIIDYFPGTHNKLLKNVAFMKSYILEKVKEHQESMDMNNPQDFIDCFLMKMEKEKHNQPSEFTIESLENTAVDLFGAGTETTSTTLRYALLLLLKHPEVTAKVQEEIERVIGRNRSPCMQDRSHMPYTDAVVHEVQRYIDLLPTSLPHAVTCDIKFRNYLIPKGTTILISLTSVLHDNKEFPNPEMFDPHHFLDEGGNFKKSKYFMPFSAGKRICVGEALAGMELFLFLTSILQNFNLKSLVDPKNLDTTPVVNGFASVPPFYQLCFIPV
Chain of Nuclear receptor subfamily 1 group I member 2 (Homo sapiens) (O75469 whole entry, looked up): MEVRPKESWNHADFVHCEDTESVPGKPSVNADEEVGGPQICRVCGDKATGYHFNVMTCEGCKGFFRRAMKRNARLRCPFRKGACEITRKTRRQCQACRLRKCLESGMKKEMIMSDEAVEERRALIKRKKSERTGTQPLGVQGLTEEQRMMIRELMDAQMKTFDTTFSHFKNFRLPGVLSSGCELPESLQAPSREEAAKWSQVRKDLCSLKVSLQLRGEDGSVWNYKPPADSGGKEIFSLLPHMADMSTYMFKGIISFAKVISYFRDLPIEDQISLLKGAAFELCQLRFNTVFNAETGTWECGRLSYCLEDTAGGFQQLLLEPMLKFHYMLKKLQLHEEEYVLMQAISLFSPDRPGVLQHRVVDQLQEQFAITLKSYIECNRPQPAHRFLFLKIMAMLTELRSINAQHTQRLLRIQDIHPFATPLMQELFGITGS
Chain of Cytochrome P450 2C19 (Homo sapiens) (P33261 whole entry, looked up): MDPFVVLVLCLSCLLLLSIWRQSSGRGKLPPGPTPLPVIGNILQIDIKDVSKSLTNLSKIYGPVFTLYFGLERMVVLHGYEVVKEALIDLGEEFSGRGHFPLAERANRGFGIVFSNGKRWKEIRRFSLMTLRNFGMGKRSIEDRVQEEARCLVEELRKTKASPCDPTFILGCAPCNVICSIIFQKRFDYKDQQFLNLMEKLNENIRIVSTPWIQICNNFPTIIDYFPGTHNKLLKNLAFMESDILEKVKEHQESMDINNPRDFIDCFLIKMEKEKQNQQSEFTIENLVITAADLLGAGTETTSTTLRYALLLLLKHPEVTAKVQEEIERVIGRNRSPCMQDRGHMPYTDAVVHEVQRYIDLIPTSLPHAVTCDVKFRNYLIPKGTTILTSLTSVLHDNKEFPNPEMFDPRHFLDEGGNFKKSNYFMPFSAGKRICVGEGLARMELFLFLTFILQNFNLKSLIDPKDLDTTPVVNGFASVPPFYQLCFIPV
Chain of Cytochrome P450 2D6 (Homo sapiens) (P10635 whole entry, looked up): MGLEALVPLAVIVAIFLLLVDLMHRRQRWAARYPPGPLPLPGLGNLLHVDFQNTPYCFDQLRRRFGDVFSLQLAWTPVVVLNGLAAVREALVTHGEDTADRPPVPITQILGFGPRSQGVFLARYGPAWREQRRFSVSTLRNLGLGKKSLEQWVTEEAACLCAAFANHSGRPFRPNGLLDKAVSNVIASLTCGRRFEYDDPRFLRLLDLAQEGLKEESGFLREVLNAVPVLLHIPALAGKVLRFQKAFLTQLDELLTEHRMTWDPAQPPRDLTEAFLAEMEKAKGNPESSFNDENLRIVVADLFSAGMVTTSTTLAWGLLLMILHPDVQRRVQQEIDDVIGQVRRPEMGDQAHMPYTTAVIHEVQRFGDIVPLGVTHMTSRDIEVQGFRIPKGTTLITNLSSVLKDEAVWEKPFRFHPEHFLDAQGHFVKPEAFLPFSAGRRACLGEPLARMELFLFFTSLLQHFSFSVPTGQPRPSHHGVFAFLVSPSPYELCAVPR
Chain of Thyrotropin-releasing hormone receptor (Homo sapiens) (P34981 whole entry, looked up): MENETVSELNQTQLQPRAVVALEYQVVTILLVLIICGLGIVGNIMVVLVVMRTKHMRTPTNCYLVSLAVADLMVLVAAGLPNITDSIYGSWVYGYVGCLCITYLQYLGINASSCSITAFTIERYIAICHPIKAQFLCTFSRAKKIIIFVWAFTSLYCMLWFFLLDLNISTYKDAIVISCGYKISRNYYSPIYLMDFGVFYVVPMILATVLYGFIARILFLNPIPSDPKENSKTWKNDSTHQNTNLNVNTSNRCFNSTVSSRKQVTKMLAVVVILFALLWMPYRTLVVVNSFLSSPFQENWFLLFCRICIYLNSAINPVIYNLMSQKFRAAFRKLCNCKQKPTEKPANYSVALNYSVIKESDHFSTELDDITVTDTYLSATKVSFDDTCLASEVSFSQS
Chain of Nuclear receptor subfamily 1 group I member 2 (Rattus norvegicus) (Q9R1A7 whole entry, looked up): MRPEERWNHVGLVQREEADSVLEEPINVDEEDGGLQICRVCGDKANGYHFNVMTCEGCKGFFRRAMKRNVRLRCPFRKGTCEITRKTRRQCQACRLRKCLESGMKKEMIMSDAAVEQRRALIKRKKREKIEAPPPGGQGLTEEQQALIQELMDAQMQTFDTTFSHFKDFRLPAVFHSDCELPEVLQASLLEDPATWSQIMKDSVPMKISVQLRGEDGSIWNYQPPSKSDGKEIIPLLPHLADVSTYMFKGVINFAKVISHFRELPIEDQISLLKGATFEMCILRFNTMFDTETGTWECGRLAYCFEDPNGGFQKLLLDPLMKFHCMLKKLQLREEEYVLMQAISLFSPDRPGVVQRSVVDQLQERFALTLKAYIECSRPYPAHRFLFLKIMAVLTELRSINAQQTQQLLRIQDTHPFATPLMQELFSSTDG

As to `CCc1ncc(C)[nH]1`, the outcome in assay [1], in assay [2], in assay [4], in assay [5], in assay [7] and in [8] was inactive. Besides, the Potency result in [3], in [6], in assay [9], in assay [10], in assay [11] and in [12] was “inactive” throughout. Besides, in assay [13], the Potency entry was “inactive”.
In the case of `CCN1CCN(C(=O)N[C@@H](C(=O)N[C@@H]2C(=O)N3[C@@H]2SC(C)(C)[C@H]3C(=O)O)c2ccccc2)C(=O)C1=O`, the call in assay [1], in [2], in assay [4], in [5], in assay [7] and in assay [8] was inactive. The Potency result in [3], in [6], in assay [9], in assay [10], in [11] and in assay [14] was “inactive” each time. Moreover, the Potency result in [13] was “inactive”.
`C/C(=N\O)c1ccc(OCC(=O)N2CCCCC2)cc1`: the outcome in [1], in assay [2], in [4], in [5], in [7] and in assay [8] was inactive. For the same compound, the Potency entry in assay [3], in [6] and in assay [12] was “inactive” each time. In assay [15], the Potency was 10.6 µM (active).
For the compound `CN(C)CCc1c[nH]c2ccc(C[C@H]3COC(=O)N3)cc12`, the call in assay [1], in [2], in [4], in assay [5], in assay [7] and in [8] was inactive. Besides, the outcome in assay [17] and in [18] was inactive. Besides, the Potency entry in [3], in assay [6], in [10], in assay [11], in [14] and in assay [12] was “inactive” each time. Moreover, in assay [13], the Potency result was “inactive”. Besides, in [16], the max activation is -1.7%.
In the case of `CC(C)(O)CCCC1=CCC(C=O)CC1` (stereo not given), the call in assay [1], in [2], in assay [4], in assay [5] and in [8] was inactive. The Potency entry in assay [3], in assay [6] and in assay [12] was “inactive” each time. For the same compound, the Potency was 10.7 µM (active) in assay [10], 60.2 µM (active) in assay [11], 38 µM (active) in assay [14] and 67.5 µM (active) in assay [13].
For the compound `N=C(N)N1CCc2ccccc2C1`, the activation in assay [1] was -1.64% [at 6.97 µM]; in assay [3], 0.0364% [at 5.23 µM]; in assay [15] it was -6.7% [at 8.39 µM]. For the same compound, the activity, negative = inhibition in assay [2] is 4% [at 4.65 µM]. Moreover, the activity change, negative = cytotoxicity was 4.15% [at 8.39 µM] in assay [4] and 3.77% [at 8.39 µM] in [8]. For the same compound, the caspase activation in [5] was -1.31% [at 8.39 µM]. The caspase-3/7 activation in assay [7] is -0.384% [at 8.39 µM]. In addition, the max activation in assay [16] is -0.056%. Besides, the outcome in assay [17] and in assay [18] was inactive. The activity change, negative = inhibition was -15.2% [at 10.5 µM] in assay [9], 22.1% [at 10.5 µM] in assay [10], 6.48% [at 10.5 µM] in assay [11] and 0.421% [at 10.5 µM] in [14].
As to `Cc1ccccc1C#N`, the result in assay [1], in [2], in assay [4], in assay [5] and in assay [8] was inactive. The Potency entry in assay [3], in assay [6], in [15], in assay [9], in [10] and in assay [11] was “inactive” throughout. The Potency result in assay [14], in [12] and in assay [13] was “inactive” in each case.
With `CNC(=O)c1c(I)c(NC(C)=O)c(I)c(C(=O)O)c1I`, the compound was called inactive in assay [1], in [2], in assay [4], in [5], in assay [7] and in assay [8]. Further, the Potency entry in assay [3], in [15], in assay [9], in [10], in assay [11] and in assay [12] was “inactive” in each case. In addition, in assay [13], the Potency result is “inactive”.
As for `CC(C)(C)C(=O)CC(=O)C(C)(C)C`, the compound was called inactive in [1], in assay [2], in assay [4], in [5], in assay [7] and in assay [8]. The Potency result in assay [3], in [10], in [11], in assay [14] and in [12] was “inactive” each time.
Consider `COCCCOc1cc(C[C@@H](C[C@H](N)[C@@H](O)C[C@H](C(=O)NCC(C)(C)C(N)=O)C(C)C)C(C)C)ccc1OC`, for which the call in assay [1], in assay [2], in assay [4], in [5], in assay [7] and in assay [8] was inactive. In addition, the Potency result in assay [3], in assay [15], in [10], in assay [11], in assay [14] and in assay [12] was “inactive” in each case.
For the compound `CCCC(=O)C(CC)Sc1ccoc1C` (stereo not given), the call in assay [1], in assay [2], in assay [4], in assay [5] and in [7] was inactive. The Potency entry in [3], in assay [15] and in assay [9] was “inactive” in each case.
As to `O=C(O)CCC(=O)Nc1ccc(S(=O)(=O)Nc2nccs2)cc1`, the compound was called inactive in assay [1], in assay [2], in [4], in assay [5] and in assay [7]. Also, the Potency result in assay [3], in assay [6] and in [12] was “inactive” each time.
